# Results published in PubChem BioAssay (NCI).
# About 83,000 compounds went through this panel and 20% of them were active in at least one assay; those are over-represented in the sample as a whole.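 Assay: single dose, 48 h. Readout: percent growth (0 = no net growth; negative = cell death). Active: <10.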 Values without a mark were called inactive. Active and inactive are the calls of the source.
# Key:
# Assay in all cases: NCI-60 one-dose screen, 48 h (100 = growth as untreated, 0 = no growth, -100 = all killed)
# Conditions in all cases: 10 µM unless noted
# SK-MEL-2 melanoma = tested on: SK-MEL-2 melanoma
# EKVX NSCLC = tested on: EKVX NSCLC
# SN12C renal = tested on: SN12C renal
# UO-31 renal = tested on: UO-31 renal
# TK-10 renal = tested on: TK-10 renal
# ACHN renal = tested on: ACHN renal
# CAKI-1 renal = tested on: CAKI-1 renal
# A498 renal = tested on: A498 renal
# SR leukemia = tested on: SR leukemia
# RPMI-8226 leukemia = tested on: RPMI-8226 leukemia
# OVCAR-8 ovarian = tested on: OVCAR-8 ovarian
# OVCAR-5 ovarian = tested on: OVCAR-5 ovarian
# OVCAR-4 ovarian = tested on: OVCAR-4 ovarian
# SK-OV-3 ovarian = tested on: SK-OV-3 ovarian
# IGROV1 ovarian = tested on: IGROV1 ovarian
# OVCAR-3 ovarian = tested on: OVCAR-3 ovarian
# HS 578T breast = tested on: HS 578T breast
# NCI/ADR-RES ovarian = tested on: NCI/ADR-RES ovarian
# MOLT-4 leukemia = tested on: MOLT-4 leukemia
# CCRF-CEM leukemia = tested on: CCRF-CEM leukemia
Compound,growth (SK-MEL-2 melanoma),growth (EKVX NSCLC),growth (SN12C renal),growth (UO-31 renal),growth (TK-10 renal),growth (ACHN renal),growth (CAKI-1 renal),growth (A498 renal),growth (SR leukemia),growth (RPMI-8226 leukemia),growth (OVCAR-8 ovarian),growth (OVCAR-5 ovarian),growth (OVCAR-4 ovarian),growth (SK-OV-3 ovarian),growth (IGROV1 ovarian),growth (OVCAR-3 ovarian),growth (HS 578T breast),growth (NCI/ADR-RES ovarian),growth (MOLT-4 leukemia),growth (CCRF-CEM leukemia)
CC(=O)c1ccc(Nc2nc(SCC(C)C)nc(-c3ccccc3)c2C#N)cc1,76.7%,88.6%,95.9%,111%,98.4%,47.8%,69.6%,107%,110%,111%,70%,109%,103%,79.7%,88.6%,122%,44.6%,89.1%,–,–
CS(=O)(=O)Nc1cc(-c2ccc3ncc(C#N)c(NCc4ccccc4)c3c2)cnc1Cl,-42.2% (active),-20.1% (active),7.64% (active),1.63% (active),-25.2% (active),5.99% (active),-27.7% (active),-57.2% (active),-18.9% (active),-35.3% (active),7.32% (active),3.75% (active),-6.69% (active),-15% (active),-17.4% (active),–,–,24.5%,-25.6% (active),–
N/C(=N\C(N)=N\c1nc2ccccc2s1)c1ccc2ccccc2c1,97.7%,47.9%,75.3%,23.4%,126%,78.4%,36.4%,96.9%,-17.6% (active),76.7%,84.8%,102%,85%,116%,55.3%,109%,–,30.3%,60.6%,–
COc1ccc(/C=C/C(=O)c2cccc(NC(=O)CSc3nc4ccccc4c(=O)n3-c3ccccc3)c2)cc1OC,104%,103%,105%,91.9%,125%,100%,88%,99.4%,73%,67.9%,102%,111%,98.8%,120%,105%,–,100%,105%,91.1%,–
Cc1noc(C)c1CSc1nc2ccccc2n1-c1ccccc1,107%,65.2%,81.4%,48.8%,58.9%,96.1%,41.6%,48.1%,69.7%,95.8%,102%,89%,69.1%,116%,77%,114%,102%,97.3%,97%,–
N#Cc1ccccc1Cn1c2nc(=N)c3ccccc3c-2nc2ccccc21,87.9%,49.4%,61.5%,51.3%,102%,56.4%,50.9%,69.7%,–,77.2%,66.4%,78.6%,29.8%,79.2%,49.6%,-5.06% (active),97.8%,71.1%,–,–
CNC(=O)c1c(NC(=O)c2ccccc2C(F)(F)F)sc2c1CCC(=O)C2,88.1%,23.9%,62.1%,3.82% (active),26.2%,9.31% (active),0.09% (active),80.4%,29%,-0.77% (active),24.6%,23.2%,16.2%,95.7%,36.6%,–,40%,28.1%,–,–
CNC(=O)c1cc(-c2ccc(NS(=O)(=O)c3ccc(C)cc3)cc2)nc2cccnc12,102%,95.9%,103%,81.5%,118%,104%,94.4%,–,113%,110%,99.5%,117%,99.5%,107%,97.4%,111%,104%,100%,100%,109%
COc1ccccc1-n1cc(C#N)c(N)c1C(=O)c1ccc(C)cc1,79.1%,89.1%,91.1%,90%,102%,101%,78.5%,–,–,99.7%,95%,103%,103%,93.5%,84.6%,94.6%,85.6%,60.2%,–,85.6%
Clc1ccc(N/N=c2/oc3ccccc3cc2-c2cc3ccccc3[nH]2)cc1,108%,70.2%,70.9%,49.7%,145%,49.7%,58.4%,–,90.8%,–,62.3%,83.4%,69.5%,89.6%,57.2%,–,103%,78.5%,69.6%,79.7%
O=S(=O)(Nc1ccc2c(c1)OCO2)c1ccc(-c2cnc(C3CC3)o2)cc1,53.5%,43.2%,36.8%,45.5%,73.8%,43.6%,40.8%,–,26.6%,–,46.8%,60.7%,36.3%,62.1%,40.6%,7.46% (active),45.5%,16.6%,31.5%,27%
CCn1c(SCC(=O)Nc2cccc(C(=O)/C=C/c3ccc(C)cc3)c2)nc2ccccc2c1=O,108%,98.8%,88%,58.9%,120%,92.2%,80.2%,–,56.4%,7.2% (active),90.9%,97.6%,80%,110%,77.1%,43.9%,–,91%,88%,67.4%
CC/C(=C/c1cc(OC)ccc1O)c1ccc2cc(OC)ccc2[o+]1,71.8%,76.3%,73.9%,68.7%,116%,58.5%,–,29.5%,18.3%,79.4%,87.1%,82.8%,89.8%,60.2%,55.1%,20.7%,63.4%,33.5%,53.4%,39.3%
C=CCN(C)S(=O)(=O)/N=C1\NC(=O)NC1=C(Cl)Cl,90%,62.8%,-22.5% (active),92.5%,65.7%,-96.7% (active),2.82% (active),–,–,5.23% (active),61.2%,-37.5% (active),89.1%,104%,-37.4% (active),-84.3% (active),–,72.5%,-19.7% (active),-27.1% (active)
O=C(NNc1nc2cc(F)cc(F)c2n2cccc12)c1cnccn1,32.6%,8.74% (active),25.5%,18.1%,21.9%,14.5%,–,11.1%,8.81% (active),18.3%,12.7%,33.1%,16.2%,4.18% (active),15%,30.2%,64.4%,3.06% (active),1.8% (active),10.6%
COc1cc2c(cc1OC)C(Sc1ccc(C)cc1)c1c(nc(N)c(C#N)c1N)O2 (stereo not drawn),-20% (active),-84.3% (active),-64.3% (active),-99.7% (active),-63.6% (active),-95.8% (active),-62.9% (active),–,-4.56% (active),-19.2% (active),3.56% (active),-78.8% (active),-59.2% (active),-70.9% (active),-72.8% (active),–,-6.15% (active),-32.1% (active),-9.07% (active),2.14% (active)
NC(N)=Nc1ccc(Oc2cccc(NC(N)=Nc3ccc(Cl)c(C(F)(F)F)c3)c2)cc1,83%,64.4%,31%,87%,74%,87.8%,–,54%,7.43% (active),41.4%,66.8%,48.1%,62.4%,54.9%,-10.5% (active),30.8%,35.8%,95.4%,51.9%,61.8%
CCCn1cnc2c(c1=N)C(c1ccc(OC)cc1)c1sc3c(CC)cccc3c1O2 (stereo not drawn),40.5%,46.4%,29.5%,33.5%,74.6%,35.7%,32.8%,–,–,-8.82% (active),26.9%,41.1%,71.8%,42.3%,31.9%,6% (active),18.3%,7.77% (active),14.5%,4.77% (active)
O=S(=O)(Nc1cccc2ccccc12)c1ccc(-c2cnc(C3CC3)o2)cc1,72.3%,43.1%,34.3%,43.5%,92.6%,36.9%,29.9%,–,21.2%,14.4%,28.5%,42.6%,64.1%,71.3%,23.4%,7.12% (active),39.1%,7.22% (active),21.8%,17.6%
CC1(C)CC[C@]2(C(=O)N3CCOCC3)CC[C@]3(C)C(=CC[C@@H]4[C@@]5(C)C/C(=C/c6ccco6)C(=O)C(C)(C)[C@@H]5CC[C@]43C)[C@@H]2C1,103%,63.4%,86%,49.9%,75.8%,81.7%,37%,–,44.6%,55.6%,91.3%,96.8%,60.9%,109%,86.7%,–,83.5%,96.6%,52.3%,–
Nc1ccccc1NC(=O)c1ccc(NC(=O)C/C=C/c2cccnc2)cc1,15.5%,61.3%,29.1%,17.6%,28.9%,47.1%,45.1%,–,30.7%,6.76% (active),26.3%,29.7%,39.8%,44.5%,23.3%,33.2%,30.3%,50.8%,31.1%,22.5%
O=C(CSc1nnc(-c2ccc3nc(-c4ccccc4)[nH]c3c2)o1)Nc1ccc(C(=O)/C=C/c2ccccc2)cc1,103%,106%,98%,87.4%,110%,102%,103%,–,111%,94.3%,100%,118%,100%,109%,95.8%,116%,103%,–,–,107%
Nc1ncc(-c2ccc(NS(=O)(=O)c3ccc(Cl)c(Cl)c3)cc2)[nH]1,105%,86.7%,90.9%,76.3%,80%,95.7%,71.6%,–,76.6%,59.1%,92.9%,90.4%,93.9%,94.5%,88.8%,–,79.5%,98.3%,73.9%,55.2%
